Assay outcomes (PubChem)
Most compounds without a hit are left out; they make up all but 12% or so of the library.
Sfp inh: Sfp phosphopantetheinyl transferase inhibition; Potency, µM, without a hit: largest response in the series, negative = inhibition, most hits filed as inhibitors; Q9F4F7; Biochemical Sfp PPTase activity, qHTS; actives 3.5% (n = 310,000);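 further: the enzyme is Sfp with the accession as filed and its product quenches rhodamine fluorescence; 0% = enzyme reaction without inhibitor and -100% = no enzyme wells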
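Buffer: 50 mM Hepes-Na pH 7.6, 10 mM MgCl2, 0.01% Nonidet P-40, 0.01% BSA. Enzyme 15 nM, pre-exposed to compound 15 min; substrates then added and fluorescence change tracked over 30 min.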
BAZ2B block: inhibitors of human BAZ2B bromodomain. actives 4.4% (n = 360,000). AID 504333. Potency, µM (series often up to 114 µM), for inactives: at the highest dose activity change, negative = inhibition, usual class: inhibitors. Q9UIF8. AlphaScreen BAZ2B-H3K14Ac peptide displacement; further: on the % scale 0 is the no-effect control and ±100 the full control effect; nearly all actives have a fitted effect of over 60% in size
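BAZ2B 50 nM plus b-H3(5-23)K14Ac 50 nM, PBS pH 7.4/0.01% Tween-20, 30 min RT; compound added (max 110 uM), 30 min RT; streptavidin donor/Ni-chelate acceptor beads 10 ug/mL final, 20 min dark; AlphaScreen read.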
HP1b chromo inh: blocks HP1-beta chromodomain binding to methylated histone tails | P83916 | AlphaScreen HP1-beta / biotin-H3K9me3 peptide binding | Potency, µM (top dose mostly 114 µM), for the others: top-dose activity change, negative = inhibition, hits mostly inhibitors | actives 0.56% (n = 390,000) | AID 540317; further: nearly all actives have a fitted effect of over 70% in size
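Compound inhibition of the preformed complex between 50 nM HP1-beta and 50 nM biotinylated H3K9me3 peptide was read by AlphaScreen. Buffer was PBS pH 7.4 with 0.01% Tween-20. Incubations ran 30 min at room temperature, with 10 ug/mL donor/acceptor beads.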
JMJD2A Tudor inh: blocks the human JMJD2A Tudor domain. O75164. AlphaScreen JMJD2A-Tudor / H3K4me3 peptide binding. Potency, µM (series often up to 114 µM), inactives show top-dose activity change, negative = inhibition, most hits filed as inhibitors. actives 4.4% (n = 390,000). AID 504339; further: on the % scale 0 is the no-effect control and ±100 the full control effect; nearly all actives have a fitted effect of over 50% in size
G9a inh: G9a (human) methyltransferase inhibition. Q96KQ7. G9a H3K9 monomethylation, AlphaScreen, 2 h. Potency, µM (top dose mostly 102 µM), for inactives: at the top dose activity, negative = inhibition, hits mostly inhibitors. actives 8.8% (n = 350,000). AID 504332; further: on the % scale 0 is the no-effect control and ±100 the full control effect; nearly all actives have a fitted effect of over 75% in size
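Enzyme 20 nM + cpd, 15 min RT; add b-H3K9 pep 500 nM / SAM 20 uM; 2 h RT; anti-H3K9me1 Ab 0.5 ug/mL + SA donor / anti-rabbit acceptor beads 20 ug/mL each, 10 min; AlphaScreen read.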
* hit, by the source's call; ? = inconclusive; · = not tested or not shown; ! = not confirmed by another sample; [ ] = another dose, or the depositor's remark. The call rests on the fitted dose curve; in most records, active means well fitted curve in the direction sought with a large enough effect; inconclusive means small, poorly fitted or top-dose-only effect, or another doubt; inactive means no such curve, though single readings can be large; an effect the other way counts as inactive or inconclusive. Potency means the concentration at half of the fitted maximal effect.

SMILES	Sfp inh	BAZ2B block	HP1b chromo inh	JMJD2A Tudor inh	G9a inh
O=C1CSC(=S)N1/N=C/c1ccc2c(c1)OCCO2	2%	?	-9%	?	?
Cn1c2ccccc2c2cc(C(=O)OCC(=O)N3CC(=O)Nc4ccccc43)sc21	-14%	-4%	40%	5%	50µM*
CS(=O)(=O)C1=NSC2=NC(=O)/C(=C\c3cccn3-c3ccc(Cl)cc3)C(=N)N21	?	40µM*	?	45µM*	45µM*
COc1ccnc(CSC(N)=Nc2ccccc2C(F)(F)F)c1	?	-3%	40%	-6%	-36%[59 µM]
COc1ccc(OC)c2c(C)cc(N3CCN(C(=O)c4ccc(C)cc4)CC3)nc12	11%	50µM*	-36%	?	?
Cc1nc(N)sc1-c1csc(Nc2ccccn2)n1	56µM*	-38%	-46%	79µM*	?
Cc1cc(N2C(=O)C=CC2=O)c([N+](=O)[O-])cc1C	-98%	56µM*	5.6µM*	6.3µM*	1.3µM*
CN(C)c1cc[n+](/C(C(=S)Nc2ccc(SC(F)F)cc2)=C(/[O-])c2ccccc2)cc1	?	·	8%	?	?
COc1cc([N+](=O)[O-])ccc1NC(=O)N1CCC2(CC1)Nc1cc(F)ccc1-n1cccc12	·	-23%	-2%[57 µM]	-30%	?
O=C(CNC(=O)c1ccc(Cl)cc1)OC(C(=O)Nc1cc(C(F)(F)F)ccc1Cl)c1ccccc1 (centres undefined)	·	·	·	-8%	·
COc1ccc(CCNc2nc3ccccc3n3nnnc23)cc1OC	-20%	-5%	32%	-9%	8%
CCOC(=O)C1CCCN(C(=O)c2ccc3c(c2)OCO3)C1 (centres undefined)	-4%	-3%	39%	1%[57.1 µM]	14%[59 µM]
Cc1cc(C)c2c(N)c(C(=O)N3CCN(c4ncccn4)CC3)sc2n1	-17%	-2%	46%	40µM*	?
COc1cccc(-c2sc3ccc(OC)cc3c2-c2ccc(OCCN3CCCC3)cc2)c1	·	·	?	56µM*	·
COc1ccc(/C=C/c2nc3ccccc3c(=O)n2-c2cccc(C(F)(F)F)c2)cc1	·	2%	3%	-16%	-1%[59 µM]
CCNC(=S)N1CCN(Cc2ccccc2)CC1	-23%	50µM*	?	8.9µM*	16µM*
CN(C)c1ccc2nc3c(=O)[nH]c(=O)nc-3n(CC(O)C(O)C(O)CO)c2c1 (centres undefined)	-20%	40µM*	?	-30%	50µM*
O=C(Nc1cccc(C(=O)O)c1)/C(=C/c1ccc([N+](=O)[O-])cc1)NC(=O)c1ccccc1	23%	-21%	18%	-14%	-36%
O=c1cc(-c2cccc(O)c2O)oc2ccccc12	79µM*	·	·	·	·
COc1ccc(NC(=O)CSc2nc(-c3ccccc3)nc3c2Cc2c(CO)cnc(C)c2O3)cc1Cl	·	?	36%	-11%	-8%[59 µM]
CCN(CC)CCNC(=O)c1c(C)[nH]c(/C=C2\C(=O)Nc3ccc(F)cc32)c1C	1%	·	·	·	?
Cc1onc(-c2ccccc2Cl)c1C(=O)Nc1ccc(-n2nncc2-c2ccco2)cc1	-2%	?	-6%	?	40µM*
Oc1c(CN2CCCCC2)cc(Br)c2cccnc12	45µM*	28µM*	26%	22µM*	?
CCOc1ccc(CCNC(=O)c2nnc(Cc3cc(OC)c(OC)c(OC)c3)o2)cc1OCC	·	-11%	-11%	-13%	-32%[59 µM]
Cc1cc(C)n2c(Br)c(CSc3nc4ccccc4o3)nc2n1	50µM*	-4%	30%	?	?
SMILES	Sfp inh	BAZ2B block	HP1b chromo inh	JMJD2A Tudor inh	G9a inh
CC(=O)c1cc2c(cc1N/C(=N/S(=O)(=O)c1ccc(Cl)cc1)c1ccc(F)cc1)OCO2	·	-25%	11%	-12%	3%[59 µM]
Cc1nc(C(=O)N2CCc3c([nH]c4ccccc34)C2c2ccccn2)cs1 (centres undefined)	18%	-23%	-17%	-29%	-10%
CN1CCN(C(=S)Nc2ccc(Cl)cc2)CC1	12%	-11%	36%	9%	-42%
CC1CCN(S(=O)(=O)c2ccc(NC(=O)CN3CCOCC3)cc2)CC1	19%	-4%	23%	-7%	?
N#Cc1c(SCc2ccc(Cl)cc2)sc(C(=O)c2ccccc2)c1N	3%	-1%	76%	-7%	-3%
Cc1cccc(NC(=O)c2ccccc2Br)n1	-8%	8%	33%	-1%	22µM*
COc1ccc(C(=O)Nc2ccccc2C(=O)Nc2ccc(C(=O)O)cc2)cc1	8%	-17%	45%	-13%	?
C=CCCC(=O)Nc1nc(C)c(-c2csc(Nc3ccc(Cl)cc3Cl)n2)s1	-22%	?	?	?	7.1µM*
Fc1ccc(N/N=C/c2ccc(N3CCOCC3)cc2)c(F)c1	4%	?	?	?	10µM*
COc1ccc(CNC(=O)c2cc3c(=O)n(Cc4cccnc4)ccc3nc2C)cc1	·	-9%	27%	-12%	15%[59 µM]
CCOc1cc(N2CCOCC2)c(OCC)cc1NC(=O)CC12CC3CC(CC(C3)C1)C2	-3%	35µM*	-52%	45µM*	13µM*
O=C(NC(=O)c1csnn1)Nc1ccccc1Cl	3%	-20%	27%	-16%	89µM*
CCc1ccc2[nH]c(=O)c(CN(CCCN3CCOCC3)C(=O)Nc3ccc(F)cc3)cc2c1	-8%	-3%	2%	-22%	-38%[2.33 µM]
CC(C)C(=O)NC(=S)Nc1ccccn1	-3%	6%	24%	?	56µM*
Cc1cc(C(=O)Nc2ccc(Br)cc2)cs1	12%	56µM*	51%	12%	79µM*
O=[N+]([O-])c1cc(C(F)(F)F)cc([N+](=O)[O-])c1Sc1n[nH]c(C(F)(F)F)n1	56µM*	-35%	43%	50µM*	·
Cc1ccc(/C=N/Nc2ccnc3cc(Cl)ccc23)c(C)c1	45µM*	?	-1%	22µM*	?
COc1ccc(C(C)(C)C)cc1NC(=S)NCCN1CCOCC1	18µM*	-13%	-13%	-18%	45µM*
COc1ccc(OCC(=O)Nc2ccccc2Cl)cc1	19%	50µM*	19%	-9%	7%
CCc1cccc(NC(=O)c2ccc3c(c2)c(C)c(C)n3Cc2ccc(F)cc2)c1	·	-22%	-4%	-33%	-11%[59 µM]
COC(=O)C1=C(C)N(c2ccc(OC)c(OC)c2)C(=O)/C1=C\c1ccco1	-15%	35µM*	7%	-13%	?
CCCCn1cc(S(=O)(=O)c2ccc(C)c(C)c2)c(=O)c2cc(F)c(N3CCN(C)CC3)cc21	·	0%	27%	-10%	-9%[59 µM]
O=C(O)/C=C/C(=O)c1ccc(O)cc1	2.2µM*	-2%	55%	-11%	?
COc1ccc(NC(=O)CN2CCc3ccccc3C2)c(OC)c1	-2%	-36%	38%	-13%	·
Cc1ccc2c(c1)C(c1ccncc1)=NNC(c1ccccc1)=N2	-13%	-20%	-19%	-25%	15%
NC(=S)N/N=C1\c2ccccc2-c2c(C(=O)O)cccc21	79µM*	-10%	-1%	-12%	28µM*
